# Laboratory results: PubChem BioAssay (NCI)
# About 79,000 compounds went through this panel and 15% of them were active in at least one assay; those are over-represented in the sample as a whole. A number with no mark means an inactive call. Calls of active or inactive are those of the source. No stated cut-off is given here; in the data, active means growth inhibition above about 70%; inactive means the rest.
# What was measured:
# [1] = NCI Yeast Anticancer Drug Screen. Data for the rad52 strain (AID 147);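 further: 0% = growth of vehicle-treated control cultures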; details: S. cerevisiae rad52 mutant growth inhibition, stronger effect = higher value
# Outline: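 Read-out: growth inhibition versus vehicle-treated controls. Cells were a DNA repair-deficient yeast strain treated with compounds.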
# [2] = NCI Yeast Anticancer Drug Screen. Data for the wt1 strain (AID 149);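 further: 0% = growth of vehicle-treated wt1 cultures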; details: S. cerevisiae wt1 strain (SPY 50644) growth inhibition, stronger effect = higher value
# Outline: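 Each compound is tested on wt1 yeast and the loss of growth versus vehicle gives the inhibition value.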
# [3] = NCI Yeast Anticancer Drug Screen. Data for the rad50EPP+ strain (AID 151);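 further: 0% = growth of vehicle-treated control cultures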; details: S. cerevisiae rad50 mutant strain, stronger effect = higher value
# Outline: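 Growth inhibition read against vehicle controls in rad50EPP+ yeast, a strain altered in DNA damage repair, after compound exposure.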
# [4] = NCI Yeast Anticancer Drug Screen. Data for the mgt1 strain (AID 153); details: S. cerevisiae mgt1 mutant growth inhibition, stronger effect = higher value
# Outline: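 mgt1 yeast grown with test compound; read-out is growth inhibition versus vehicle-treated cultures.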
# [5] = NCI Yeast Anticancer Drug Screen. Data for the rad50 strain (AID 155);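 further: 0% = growth of vehicle-only cultures of the same strain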; details: S. cerevisiae rad50 strain growth inhibition, stronger effect = higher value
# Outline: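 Vehicle-treated cultures provide the reference for the growth inhibition reported for compound-exposed, repair-deficient yeast.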
# [6] = NCI Yeast Anticancer Drug Screen. Data for the mec2-1 strain (AID 157); details: S. cerevisiae mec2-1 strain, stronger effect = higher value
# Outline: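 Yeast mec2-1 mutant treated with compound. Readout: growth inhibition vs vehicle controls.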
# [7] = NCI Yeast Anticancer Drug Screen. Data for the rad14 strain (AID 159);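 further: 0% = growth of vehicle-treated control cultures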; details: S. cerevisiae rad14 strain growth inhibition, stronger effect = higher value
# Outline: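 Inhibition of growth is reported for a repair-deficient yeast mutant following compound treatment, calculated relative to cultures that received vehicle.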
# [8] = NCI Yeast Anticancer Drug Screen. Data for the sgs1 mgt1 strain (AID 161);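 further: 0% = growth of cultures given vehicle only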; details: S. cerevisiae sgs1 mgt1 strain, stronger effect = higher value
# Outline: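 Genetically altered yeast, compound exposure, growth inhibition relative to vehicle.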
# [9] = NCI Yeast Anticancer Drug Screen. Data for the CLN2oe strain (AID 163);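 further: 0% = growth of vehicle-only control cultures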; details: S. cerevisiae CLN2oe strain, stronger effect = higher value
# Outline: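 Read-out: yeast growth inhibition, expressed relative to vehicle-only controls. The strain bears an engineered cell-cycle alteration.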
# [10] = NCI Yeast Anticancer Drug Screen. Data for the cln2 rad14 strain (AID 165);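 further: 0% = growth equal to vehicle treated cultures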; details: S. cerevisiae cln2 rad14 strain, stronger effect = higher value
# Outline: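 cln2 rad14 yeast strain; compound exposure; growth inhibition read vs vehicle controls.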
# [11] = NCI Yeast Anticancer Drug Screen. Data for the wt2 strain (AID 169);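 further: 0% = growth of vehicle-treated yeast cultures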; details: S. cerevisiae wt2 strain growth inhibition, stronger effect = higher value
# Outline: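 Read-out: growth inhibition versus vehicle-treated control cultures after compound exposure of the yeast strain.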
# [12] = NCI Yeast Anticancer Drug Screen. Data for the sgs1 strain (AID 173);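 further: 0% = growth of vehicle-only control cultures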; details: S. cerevisiae sgs1 mutant, stronger effect = higher value
# Outline: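 Read-out: yeast growth inhibition relative to vehicle controls, following compound exposure of a strain with a defined DNA repair/cell cycle alteration.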
# [13] = NCI Yeast Anticancer Drug Screen. Data for the mlh1 rad18 strain (AID 175); details: S. cerevisiae mlh1 rad18 strain growth inhibition, stronger effect = higher value
# Outline: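 Yeast w/ defined DNA-repair lesions; compound exposure; growth vs vehicle controls → % inhibition.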
# [14] = NCI Yeast Anticancer Drug Screen. Data for the rad18 strain (AID 177); details: S. cerevisiae rad18 mutant growth inhibition, stronger effect = higher value
# Outline: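 Readout: growth inhibition vs vehicle controls. Cells: genetically altered yeast strain, DNA repair defect.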
# [15] = NCI Yeast Anticancer Drug Screen. Data for the mlh1 strain (AID 171);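 further: 0% = growth of vehicle-treated control cultures of the same strain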; details: S. cerevisiae mlh1 strain growth inhibition, stronger effect = higher value
# Outline: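 Read-out: growth inhibition versus vehicle controls. Strain: engineered yeast with a defined DNA repair or cell cycle defect, compound-treated.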
# [16] = at 5.0 µM (retest, dose inferred, filed as 0.5)
# [17] = at 50.0 µM (retest, dose inferred, filed as 5.0)
structure (smiles),measurement,setting,value
CC(/C=C/c1ccccc1)=N\NC(N)=S,growth inhibition,[1]; at 1.2 µM,4%
same,growth inhibition,[1]; at 3.7 µM,16%
same,growth inhibition,[1]; at 11.0 µM,16%
same,growth inhibition,[1]; at 33.0 µM,24%
same,growth inhibition,[1]; at 100.0 µM,72% (active)
same,growth inhibition,[2]; at 1.2 µM,-8%
same,growth inhibition,[2]; at 3.7 µM,-5%
same,growth inhibition,[2]; at 11.0 µM,6%
same,growth inhibition,[2]; at 33.0 µM,17%
same,growth inhibition,[2]; at 100.0 µM,35%
same,growth inhibition,[3]; at 1.2 µM,-5%
same,growth inhibition,[3]; at 3.7 µM,6%
same,growth inhibition,[3]; at 11.0 µM,0%
same,growth inhibition,[3]; at 33.0 µM,-3%
same,growth inhibition,[3]; at 100.0 µM,48%
same,growth inhibition,[4]; at 1.2 µM,9%
same,growth inhibition,[4]; at 3.7 µM,13%
same,growth inhibition,[4]; at 11.0 µM,10%
same,growth inhibition,[4]; at 33.0 µM,29%
same,growth inhibition,[4]; at 100.0 µM,52%
same,growth inhibition,[5]; at 1.2 µM,14%
same,growth inhibition,[5]; at 3.7 µM,10%
same,growth inhibition,[5]; [16],24%
same,growth inhibition,[5]; at 11.0 µM,7%
same,growth inhibition,[5]; at 33.0 µM,93% (active)
same,growth inhibition,[5]; [17],60%
same,growth inhibition,[5]; at 50.0 µM,33.7%
same,growth inhibition,[5]; at 100.0 µM,97% (active)
same,growth inhibition,[6]; at 1.2 µM,-2%
same,growth inhibition,[6]; at 3.7 µM,5%
same,growth inhibition,[6]; [16],15%
same,growth inhibition,[6]; at 11.0 µM,-6%
same,growth inhibition,[6]; at 33.0 µM,4%
same,growth inhibition,[6]; [17],35%
same,growth inhibition,[6]; at 50.0 µM,62.5%
same,growth inhibition,[6]; at 100.0 µM,59%
same,growth inhibition,[7]; at 1.2 µM,-8%
same,growth inhibition,[7]; at 3.7 µM,2%
same,growth inhibition,[7]; at 11.0 µM,-17%
same,growth inhibition,[7]; at 33.0 µM,-15%
same,growth inhibition,[7]; at 100.0 µM,45%
same,growth inhibition,[8]; [16],58%
same,growth inhibition,[8]; [17],87% (active)
same,growth inhibition,[8]; at 50.0 µM,86.1% (active)
same,growth inhibition,[9]; at 1.2 µM,7%
same,growth inhibition,[9]; at 3.7 µM,20%
same,growth inhibition,[9]; at 11.0 µM,16%
same,growth inhibition,[9]; at 33.0 µM,25%
same,growth inhibition,[9]; at 100.0 µM,46%
same,growth inhibition,[10]; [16],-5%
same,growth inhibition,[10]; [17],15%
same,growth inhibition,[10]; at 50.0 µM,83% (active)
same,growth inhibition,[11]; at 1.2 µM,-46%
same,growth inhibition,[11]; at 3.7 µM,-38%
same,growth inhibition,[11]; at 11.0 µM,-43%
same,growth inhibition,[11]; at 33.0 µM,-9%
same,growth inhibition,[11]; at 100.0 µM,65%
same,growth inhibition,[12]; at 1.2 µM,-3%
same,growth inhibition,[12]; at 3.7 µM,9%
same,growth inhibition,[12]; at 11.0 µM,13%
same,growth inhibition,[12]; at 33.0 µM,30%
same,growth inhibition,[12]; at 100.0 µM,68%
same,growth inhibition,[13]; [16],49%
same,growth inhibition,[13]; [17],77% (active)
same,growth inhibition,[13]; at 50.0 µM,58.8%
same,growth inhibition,[14]; at 1.2 µM,9%
same,growth inhibition,[14]; at 3.7 µM,11%
same,growth inhibition,[14]; at 11.0 µM,33%
same,growth inhibition,[14]; at 33.0 µM,67%
same,growth inhibition,[14]; at 100.0 µM,94% (active)
Oc1ccc(-c2nc(-c3ccc(F)cc3)c(-c3ccc4ccccc4n3)[nH]2)cc1,growth inhibition,[1]; at 1.2 µM,-48%
same,growth inhibition,[1]; at 3.7 µM,-41%
same,growth inhibition,[1]; at 11.0 µM,85% (active)
same,growth inhibition,[1]; at 33.0 µM,96% (active)
same,growth inhibition,[1]; at 100.0 µM,88% (active)
same,growth inhibition,[2]; at 1.2 µM,-60%
same,growth inhibition,[2]; at 3.7 µM,-54%
same,growth inhibition,[2]; at 11.0 µM,64%
same,growth inhibition,[2]; at 33.0 µM,18%
same,growth inhibition,[2]; at 100.0 µM,94% (active)
same,growth inhibition,[3]; at 1.2 µM,-43%
same,growth inhibition,[3]; at 3.7 µM,-37%
same,growth inhibition,[3]; at 11.0 µM,-26%
same,growth inhibition,[3]; at 33.0 µM,-16%
same,growth inhibition,[3]; at 100.0 µM,-18%
same,growth inhibition,[4]; at 1.2 µM,-28%
same,growth inhibition,[4]; at 3.7 µM,-31%
same,growth inhibition,[4]; at 11.0 µM,81% (active)
same,growth inhibition,[4]; at 33.0 µM,97% (active)
same,growth inhibition,[4]; at 100.0 µM,92% (active)
same,growth inhibition,[5]; at 1.2 µM,-31%
same,growth inhibition,[5]; at 3.7 µM,-44%
same,growth inhibition,[5]; [16],19%
same,growth inhibition,[5]; at 11.0 µM,76% (active)
same,growth inhibition,[5]; at 33.0 µM,97% (active)
same,growth inhibition,[5]; [17],54%
same,growth inhibition,[5]; at 50.0 µM,90.5% (active)
same,growth inhibition,[5]; at 100.0 µM,94% (active)
same,growth inhibition,[6]; at 1.2 µM,-40%
same,growth inhibition,[6]; at 3.7 µM,-27%
same,growth inhibition,[6]; [16],16%
same,growth inhibition,[6]; at 11.0 µM,69%
same,growth inhibition,[6]; at 33.0 µM,98% (active)
same,growth inhibition,[6]; [17],63%
same,growth inhibition,[6]; at 50.0 µM,93% (active)
same,growth inhibition,[6]; at 100.0 µM,96% (active)
same,growth inhibition,[7]; at 1.2 µM,-51%
same,growth inhibition,[7]; at 3.7 µM,-49%
same,growth inhibition,[7]; at 11.0 µM,-6%
same,growth inhibition,[7]; at 33.0 µM,94% (active)
same,growth inhibition,[7]; at 100.0 µM,91% (active)
same,growth inhibition,[8]; [16],0%
same,growth inhibition,[8]; [17],-41%
same,growth inhibition,[8]; at 50.0 µM,92.2% (active)
same,growth inhibition,[9]; at 1.2 µM,-5%
same,growth inhibition,[9]; at 3.7 µM,-8%
same,growth inhibition,[9]; at 11.0 µM,93% (active)
same,growth inhibition,[9]; at 33.0 µM,98% (active)
same,growth inhibition,[9]; at 100.0 µM,94% (active)
same,growth inhibition,[11]; at 1.2 µM,-56%
same,growth inhibition,[11]; at 3.7 µM,-40%
same,growth inhibition,[11]; at 11.0 µM,96% (active)
same,growth inhibition,[11]; at 33.0 µM,96% (active)
same,growth inhibition,[11]; at 100.0 µM,93% (active)
same,growth inhibition,[15]; at 1.2 µM,-44%
same,growth inhibition,[15]; at 3.7 µM,-37%
same,growth inhibition,[15]; at 11.0 µM,36%
same,growth inhibition,[15]; at 33.0 µM,98% (active)
same,growth inhibition,[15]; at 100.0 µM,94% (active)
same,growth inhibition,[12]; at 1.2 µM,-34%
same,growth inhibition,[12]; at 3.7 µM,-38%
same,growth inhibition,[12]; at 11.0 µM,97% (active)
same,growth inhibition,[12]; at 33.0 µM,98% (active)
same,growth inhibition,[12]; at 100.0 µM,90% (active)
same,growth inhibition,[13]; [16],27%
same,growth inhibition,[13]; [17],70% (active)
same,growth inhibition,[13]; at 50.0 µM,85.8% (active)
same,growth inhibition,[14]; at 1.2 µM,-28%
same,growth inhibition,[14]; at 3.7 µM,-36%
same,growth inhibition,[14]; at 11.0 µM,96% (active)
same,growth inhibition,[14]; at 33.0 µM,97% (active)
same,growth inhibition,[14]; at 100.0 µM,94% (active)
